Laboratory results reported in PubChem BioAssay (Tox21).
Calls of active or inactive are those of the source. Calls follow the shape of the dose curve; as a rule, active = well fitted cell-killing curve with a large enough effect in the repeat runs; inconclusive = weak or mixed curves, or effect the other way; inactive = flat fitted curve, though single readings scatter.

assay: qHTS assay to identify small molecule HDAC inhibitors - cell viability counter screen (AID 1259365); conditions: HCT-116 viability, CellTiter-Glo ATP luminescence, 2 h; series mostly up to 92.4 µM; activity change, negative = cytotoxicity: at the top concentration; also: nearly all actives have a fitted effect of over 50% in size
Excerpt: U.S. Tox21 Program National Center for Advancing Translational Sciences [NCATS] NIH Chemical Genomics Center [NCGC] U.S. Environmental Protection Agency [EPA] National Institutes of Environmental Health Sciences [NIEHS] National Toxicology Program [NTP] U.S. Food and Drug Administration [FDA] Tox21 Assay Overview: Histone deacetylases (HDACs) are a group of epigenetic enzymes that regulate gene expression by histone deacetylation. HDACs are capable of introducing epigenetic modifications and such aberrations contribute to the onset and progression of several human diseases, thus making HDACs a popular therapeutic target. For identifying endogenous class I/II HDAC inhibitors a homogenous, luminogenic HDAC I/II cell based assay was used to measure the relative activity of class I and II HDACs from cells. Wild type HCT-116 cells were used to screen Tox21 compound libraries for identifying class I/II HDAC inhibitors.
Tox21 Assay Protocol Summary: HCT-116 cells were dispensed at 1,500 per well in 5uL of culture medium into white solid bottom 1536-well plates (Greiner Bio-One, Monroe, NC) using a Multidrop Combi (Thermo Scientific, Waltham, MA) dispenser. The assay plates were incubated at 37 C and 5% CO2 for an overnight, and then 23nL of compounds dissolved in DMSO and positive control were transferred using a Pintool station (Wako, San Diego, CA). The assay plates were incubated at 37C and 5% CO2 for 2hr. After compound treatment, 4uL of CellTiter-Glo reagent (Promega Corporation, Madison, WI) was added to each well of the assay plates using Flying Reagent Dispenser (FRD, Aurora Discovery, San Diego, CA) and incubated the assay plates at room temperature for 30min. The luminescence signal was quantified using a ViewLux plate reader (Perkin Elmer, Shelton, CT).
% is scaled to controls: 0 for no effect and ±100 for the full control effect.

| SMILES | activity change, negative = cytotoxicity |
| --- | --- |
| OCCC(F)(F)C(F)(F)C(F)(F)C(F)(F)C(F)(F)C(F)(F)F | 0.29% (inactive) |
| CC1(C)S[C@@H]2[C@H](NC(=O)Cc3ccccc3)C(=O)N2[C@H]1C(=O)O (tested in a mixture with another compound) | 2.87% [at 42.5 µM] (inactive) |
| O=C(O)COc1ccc2ccccc2c1 | 1.72% (inactive) |
| COC(=O)/C=C(\C)CCC=C(C)C | -1.55% (inactive) |
| CN(C)CCCN(C)C | 1.58% [at 8.39 µM] (inactive) |
| CC(=O)/C=C/C=C1/C2CCC(C2)C1(C)C (stereo not given) | 0.684% [at 42.5 µM] (inactive) |
| C/C=C(\C)C(=O)OC/C=C(\C)CCC=C(C)C | -11.5% (inactive) |
| CCC(=O)OCCOc1ccccc1 | -0.154% (inactive) |
| O=C1c2ccccc2C(=O)N1CO | -2.17% (inactive) |
| CCCC(C)C(O)CC (stereo not given) | 0.928% (inactive) |
| N#CC1(N)CCCCC1 | -3.31% (inactive) |
| Cc1nnc(C(=O)NC(C)(C)c2nc(C(=O)NCc3ccc(F)cc3)c(O)c(=O)n2C)o1 | -3.36% [at 42.5 µM] (inactive) |
| COc1cc(OC)cc(OC)c1 | -0.664% [at 42.5 µM] (inactive) |
| CC(=O)SCC(CC(=O)c1ccc(C)cc1)C(=O)O (stereo not given) | -0.464% [at 42.5 µM] (inactive) |
| CC(=O)c1c(C)cc(C(C)(C)C)cc1C | -6.53% (inactive) |
| CNC(C)=O | 2.2% (inactive) |
| Nc1ccc(C(=O)NCC(=O)O)cc1 | 0.0896% [at 42.5 µM] (inactive) |
| CC1=C(O)C(=O)CO1 | 1.81% (inactive) |
| C=CCN1CCc2nc(N)sc2CC1 | -1.19% [at 42.5 µM] (inactive) |
| Cc1cc(O)c(Cl)cc1C | 3.9% (inactive) |

| SMILES | activity change, negative = cytotoxicity |
| --- | --- |
| N=C(N)N1CCc2ccccc2C1 | -4.02% [at 8.39 µM] (inactive) |
| CCCCC(CC)COC(=O)CC#N (stereo not given) | -3.1% (inactive) |
| CCCCN1C(=O)c2ccccc2C1=O | -2.32% (inactive) |
| CCC(C)c1nccnc1OC (stereo not given) | 0.0566% (inactive) |
| COc1cc(C(=O)NC2CCCNC2)cc(OC)c1OC (stereo not given) | 3.79% [at 42.5 µM] (inactive) |
| CCCC(=O)OC | -2.42% (inactive) |
| O=c1c(O)c(O)c1=O | -0.13% (inactive) |
| Cc1ccc(OC(=O)CC(C)C)cc1 | 1.2% (inactive) |
| C=CCN(CC=C)CC=C | 0.244% (inactive) |
| COC(=O)c1ccc(NC(C)=O)cc1OC | 2.1% [at 42.5 µM] (inactive) |
| CCCOc1ccc(C(=O)OCCN(CC)CC)cc1N | 2.64% [at 42.5 µM] (inactive) |
| CC(=O)c1ccc2ccc3ccccc3c2c1 | 6.02% (inactive) |
| N=C(N)N | -0.478% [at 42.5 µM] (inactive) |
| CC(C)(C)c1ccc(N)cc1 | -8.69% (inactive) |
| Cc1ccccc1OCC(=O)O | -0.001% (inactive) |
| CCC(C)(C)C | 7.36% (inactive) |
| COC(=O)c1ccc(C(=O)O)cc1 | 3.36% (inactive) |
| C[n+]1ccccc1/C=N/O | 0.67% [at 42.5 µM] (inactive) |
| CCO/C=C1\N=C(c2ccccc2)OC1=O | 2.93% (inactive) |
| Cc1ccccc1C#N | 1.13% (inactive) |
